Screens from PubChem.
Wnt bcat act – activators of Wnt/beta-catenin signaling; Wnt/beta-catenin reporter cell assay, activator, plate reader; activation, % at 9.35 µM; 300,000 tested, 1.2% active; AID 743398; in the data active = activation above about 30%, passing the limit was not always enough;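 note: 0% = neutral control wells and 100% = positive control wells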
HSF1 inhib – HSF1 inhibition. AID 2098. activity change, negative = inhibition, % at 7.5 µM (by protocol). 300,000 tested, 0.77% active. NIH3T3-HGL HSE-luciferase, MG132-induced, luminescence 8 h; hits give low values;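 active = more than half of replicate wells show activity change below -50%, luminescence cut by over half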;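 note: luciferase reports HSF-1 transcriptional activity via heat shock element; 0% = median of DMSO wells and -100% = zero luminescence signal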
HSF1 activator – increases HSF-1 driven luciferase reporter signal | NIH3T3-HGL HSF-1 luciferase reporter, MG132, 8 h; 100% = twice DMSO control signal | activation, % at 9 µM | 300,000 tested, 1.7% active | AID 504408;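 active = mean replicate activation of at least 50% with a set share of replicates each reaching 50%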;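 note: 0% = median of the neutral control wells and 100% = twice that signal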
MITF act – increases MITF-driven TRPM1 promoter luciferase signal; SK-MEL-5 TRPM1-promoter luciferase, 24 h; % of positive control, neutral wells = 0; 300,000 tested, 0.75% active; AID 588334; activation, % at 12.5 µM;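 active = mean activation of at least 80% with every replicate also reaching 80%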;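 note: 0% = neutral control wells and 100% = parthenolide positive control wells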
SMARCA2 act – SMARCA2 function activation, primary screen; MG213 cells, MMTV-luciferase reporter, dexamethasone, overnight; 370,000 tested, 1% active; AID 652017; activation, % at 9.1 µM; in the data active = activation above about 7.8%;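 note: 0% = vehicle wells and 100% = reference activator wells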
esBAF inh – SWI/SNF esBAF complex inhibition. mouse ES cells, Bmi1-luciferase knock-in reporter, 24 h; 100% = twice the neutral-well signal. reporter increase, % at 12.5 µM. 350,000 tested, 2% active; in the data active = activation above about 40%;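 note: 0% = median of the plate's neutral control wells and 100% = double that signal; a rise in the Bmi1 reporter signal indicates esBAF inhibition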
* marks the source's active call; other numbers are inactive results; ? = inconclusive; nt = no result given. The list is not random: actives were taken first. Their share in the collection is about 4.3%.

SMILES	Wnt bcat act	HSF1 inhib	HSF1 activator	MITF act	SMARCA2 act	esBAF inh
COc1ccc(S(=O)(=O)N(C)C[C@@H]2Oc3ccc(NS(=O)(=O)c4ccccc4)cc3C(=O)N([C@H](C)CO)C[C@@H]2C)cc1	nt	nt	nt	nt	nt	-3.5
Cc1ccc2nc(N3C(=O)C(O)=C(C(=O)c4cc5ccccc5o4)C3c3cccs3)sc2c1 (stereo not given)	nt	-11.6	-10.1	6.2	nt	44.5*
COc1ccc(-c2cc3ccccc3cn2)cc1	27.4	nt	nt	18.0	4.8	-23.7
Cc1cc(C)cc(-n2nnc(C(=O)NCc3ccco3)c2N)c1	nt	-1.2	5.1	nt	2.7	14.2
Cc1ccccc1CSCC(=O)Nc1ccccc1F	8.3	15.7	34.1	nt	1.6	48.1*
COc1ccc(NC(=O)CCS(=O)(=O)c2ccc(Br)s2)cc1	2.0	-4.7	10.5	nt	2.2	8.7
C[C@H](CO)N1C[C@H](C)[C@@H](CN(C)C(=O)Cc2ccccc2)OCCCC[C@H](C)Oc2ccc(NC(=O)Cc3ccccc3)cc2C1=O	nt	nt	nt	nt	nt	2.6
O=S(=O)(Nc1ccc2c(c1)OCO2)c1cccs1	1.7	-0.1	-3.2	7.4	3.3	-0.7
COc1ccc(NC(=O)Nc2cccc3c2O[C@H](CN(C)C(=O)Nc2ccc(OC)cc2)[C@@H](C)CN([C@@H](C)CO)C3=O)cc1	nt	nt	nt	nt	nt	1.9
CO[C@@H]1CN(C)C(=O)c2cc(NS(=O)(=O)CC(F)(F)F)ccc2OC[C@@H](C)N(C(=O)NC(C)C)C[C@@H]1C	nt	nt	nt	nt	nt	-5.4
CC(C)(C)Nc1nc(-c2ccc3c(c2)CCN3C(=O)C2CC2)cs1	?	1.7	0.1	nt	2.0	94.6*
O=C(NCc1ccco1)c1ccc(COc2cc(Cl)ccc2Cl)cc1	nt	31.2	76.1*	25.7	-2.3	nt
CNC[C@@H]1Oc2cc(-c3cccc(C(=O)N(C)C)c3)ccc2S(=O)(=O)N([C@@H](C)CO)C[C@H]1C	nt	nt	nt	nt	nt	0.3
Cc1cnc(NC(=O)c2ccc3ncsc3c2)s1	48.4*	nt	nt	47.4	4.1	nt
C[C@@H]1CN([C@@H](C)CO)C(=O)c2cc(NC(=O)Cn3cnnn3)ccc2O[C@@H]1CN(C)S(=O)(=O)c1ccccc1	nt	nt	nt	nt	nt	-1.9
C=CCn1c(CC(=O)OC)csc1=Nc1ccc(C(C)=O)cc1	-0.5	5.2	8.8	51.5	2.1	54.9*
O=C(/C=C/Nc1cccc(F)c1)c1ccco1	nt	26.8	40.2	92.5*	5.3	44.5*
CCOC(=O)C1(C)NC(c2ccc(O)cc2)C2C(=O)N(c3ccccc3)C(=O)C21 (stereo not given)	-2.2	-53.6*	-64.8	nt	1.9	-2.2
CCOC(=O)CC1COCCN1C(=O)c1ccc2oc(Cc3ccccc3)nc2c1 (stereo not given)	15.2	8.5	8.5	?	5.1	51.8*
Cc1ccc(C2CCN(C(=O)Nc3ccccc3)C2)cc1 (stereo not given)	nt	24.2	44.5	?	5.4	53.2*
CCn1c(SCC(=O)c2ccc(O)c(O)c2)nnc1-c1ccccc1	nt	5.3	8.7	30.9	2.1	45.4*
O=C(c1cccc([N+](=O)[O-])c1)c1ccccn1	1.1	3.6	26.1	8.3	-0.6	nt
O=C(NNC(=S)Nc1ccccc1)c1cccc(Br)c1	nt	-42.8	-54.0	11.3	4.4	46.9*
CCOc1cc(/C=C2\NC(=S)N(c3c(C)n(C)n(-c4ccccc4)c3=O)C2=O)ccc1O	-2.2	-1.9	-0.3	10.2	-5.4	nt
CNC[C@@H]1Oc2ccc(NC(=O)NC(C)C)cc2C(=O)N([C@@H](C)CO)C[C@H]1C	nt	nt	nt	nt	nt	-1.5
SMILES	Wnt bcat act	HSF1 inhib	HSF1 activator	MITF act	SMARCA2 act	esBAF inh
O=C(N[C@H]1CC[C@@H](CCNS(=O)(=O)Cc2ccccc2)O[C@@H]1CO)c1ccc2c(c1)OCO2	nt	nt	nt	nt	nt	-1.1
COc1ccc(C(=O)NC(CCSC)C(=O)NC2CC2)cc1 (stereo not given)	-0.6	nt	nt	9.4	1.5	7.1
COc1cccc(-c2ccc3c(c2)[C@@H]2[C@@H](CCN2S(=O)(=O)c2ccccc2F)[C@H](CO)N3C)c1	nt	nt	nt	nt	nt	2.2
CCCCc1nc2cc(C(=O)NC(C)c3cnn(C)c3)ccc2o1 (stereo not given)	18.9	9.1	47.5	43.6	3.8	60.6*
CC(CC(=O)c1cccs1)CC(=O)c1cccs1	14.7	22.3	42.4	68.8	5.9	70.0*
Cc1cc(C)c2c(N)c(C(=O)N/N=C/c3ccccc3)sc2n1	46.9*	7.3	16.9	nt	3.4	45.8*
Cn1c(=O)c2cn3c(c2n(C)c1=O)C(c1ccccc1)CC(c1ccccc1)=N3 (stereo not given)	-3.2	13.5	44.9	-21.0	-1.4	77.3*
O=C(Nc1ccc2nc(-c3ccc(Br)o3)[nH]c2c1)c1cccs1	nt	12.9	31.2	48.4	2.9	48.7*
CCNC(=O)[C@@H]1[C@@H](CO)[C@@H]2Cn3c(ccc(-c4ccccc4)c3=O)[C@@H]2N1C(=O)C1CC1	nt	nt	nt	nt	nt	-2.8
O=C(CNc1ccccc1F)Nc1cccc2ccccc12	6.5	0.6	20.2	6.3	-1.3	63.8*
CC(=O)Nc1ccc(/C=N/N2CCCCC2)cc1	8.7	-7.6	-1.1	74.3	-1.3	61.6*
Nc1ccc2nc(-c3cccs3)[nH]c2c1	13.5	1.3	10.0	58.5	-1.4	44.2*
CC1CCN(CC(=O)Nc2ccc(S(=O)(=O)NC3CC3)cc2)CC1	-2.6	-64.9*	-72.1	-2.6	-2.2	-7.7
O=S(=O)(Nc1cccc(-c2ccc(N3CCCCCC3)nn2)c1)c1ccccc1Cl	5.5	-1.6	17.0	2.9	-0.7	43.5*
O=C(NC(=S)Nc1ccccc1C(=O)O)c1ccc2ccccc2c1	8.7	0.1	21.1	9.7	-2.1	13.2
CCCC(=O)C1=C(O)C(C(=O)OC)C(C)(C)CC1=Nc1ccc(N)cc1 (stereo not given)	-4.7	-5.0	-0.6	4.1	1.7	0.3
C[C@@H]1CCCCO[C@@H](CN(C)C(=O)Cc2ccccc2)[C@H](C)CN([C@H](C)CO)C(=O)c2cc(NS(=O)(=O)c3ccc(F)cc3)ccc2O1	nt	nt	nt	nt	nt	6.2
O=C(N/N=C/C=C/c1ccccc1[N+](=O)[O-])c1cccnc1	-0.8	-4.5	-8.8	-5.1	-1.5	-7.6
O=C(O)c1cc(NN=C2CCN(Cc3ccccc3)CC2)ccc1Cl	0.8	-4.6	-2.8	28.2	4.0	50.9*
C[C@@H](O)C#Cc1ccc([C@@H]2[C@H](CO)N3CCCCN(S(=O)(=O)Cc4ccccc4)C[C@@H]23)cc1	nt	nt	nt	nt	nt	-4.4
O=C(O)c1cccc(COc2ccc(CO)cc2Cl)c1	0.2	-90.8*	-92.8	-104.4	2.2	nt
COCC(=O)N(C)C[C@@H]1Oc2cc(C3=CCCC3)ccc2S(=O)(=O)N([C@H](C)CO)C[C@@H]1C	nt	nt	nt	nt	nt	-3.9
CCc1ccc(N(C(=O)c2snc(C(N)=O)c2N)C(C(=O)NCCC(C)C)c2c[nH]c3ccccc23)cc1 (stereo not given)	-13.2	13.7	56.7*	nt	0.9	6.8
O=S(=O)(N[C@H]1CC[C@H](CCNS(=O)(=O)c2ccccc2Cl)O[C@@H]1CO)c1ccccc1	nt	nt	nt	nt	nt	6.7
Cc1ccc(-c2csc(N)n2)cc1	-3.2	nt	nt	51.5	3.5	43.2*
COc1ccccc1CNC(=O)C[C@H]1CC[C@H]2[C@@H](COc3ccc(NC(=O)c4ccno4)cc3C(=O)N2C)O1	nt	nt	nt	nt	nt	3.5
NS(=O)(=O)c1ccc(CNC(=S)Nc2ccc(F)c(Cl)c2)cc1	-0.7	-3.0	-10.7	0.6	-1.0	nt
COc1cccc(-c2ccc3c(c2)[C@H]2[C@H](CCN2C(=O)c2ccccn2)[C@H](CO)N3)c1	nt	nt	nt	nt	nt	44.9*
Cc1nc2c(-c3ccc(F)cc3)cnn2c(N)c1-c1ccc(F)cc1	13.6	-56.5*	-62.1	52.4	-3.1	39.9
